Records with an inconclusive call do not appear. A number with no mark means an inactive call. Calls of active or inactive are those of the source. Calls follow the shape of the dose curve; as a rule, active = well fitted inhibition curve with a large enough effect in the repeat runs; inconclusive = weak or mixed curves; inactive = no such curve, though single readings can be large or run the other way.
These compounds were tested against Androgen receptor (Homo sapiens) (UniProt P10275) (assay: qHTS assay to identify small molecule antagonists of the androgen receptor (AR) signaling pathway using the MDA cell line in the presence of 0.5 nM R1881 (AID 1259243; also: nearly all actives have a fitted effect of over 50% in size)). Settings: MDA-kb2 MMTV-luciferase, R1881 0.5 nM, 16 h; series mostly up to 92.4 µM; activity, negative = inhibition: at the top concentration.
Androgen receptor (Homo sapiens), sequence (P10275 whole entry, looked up): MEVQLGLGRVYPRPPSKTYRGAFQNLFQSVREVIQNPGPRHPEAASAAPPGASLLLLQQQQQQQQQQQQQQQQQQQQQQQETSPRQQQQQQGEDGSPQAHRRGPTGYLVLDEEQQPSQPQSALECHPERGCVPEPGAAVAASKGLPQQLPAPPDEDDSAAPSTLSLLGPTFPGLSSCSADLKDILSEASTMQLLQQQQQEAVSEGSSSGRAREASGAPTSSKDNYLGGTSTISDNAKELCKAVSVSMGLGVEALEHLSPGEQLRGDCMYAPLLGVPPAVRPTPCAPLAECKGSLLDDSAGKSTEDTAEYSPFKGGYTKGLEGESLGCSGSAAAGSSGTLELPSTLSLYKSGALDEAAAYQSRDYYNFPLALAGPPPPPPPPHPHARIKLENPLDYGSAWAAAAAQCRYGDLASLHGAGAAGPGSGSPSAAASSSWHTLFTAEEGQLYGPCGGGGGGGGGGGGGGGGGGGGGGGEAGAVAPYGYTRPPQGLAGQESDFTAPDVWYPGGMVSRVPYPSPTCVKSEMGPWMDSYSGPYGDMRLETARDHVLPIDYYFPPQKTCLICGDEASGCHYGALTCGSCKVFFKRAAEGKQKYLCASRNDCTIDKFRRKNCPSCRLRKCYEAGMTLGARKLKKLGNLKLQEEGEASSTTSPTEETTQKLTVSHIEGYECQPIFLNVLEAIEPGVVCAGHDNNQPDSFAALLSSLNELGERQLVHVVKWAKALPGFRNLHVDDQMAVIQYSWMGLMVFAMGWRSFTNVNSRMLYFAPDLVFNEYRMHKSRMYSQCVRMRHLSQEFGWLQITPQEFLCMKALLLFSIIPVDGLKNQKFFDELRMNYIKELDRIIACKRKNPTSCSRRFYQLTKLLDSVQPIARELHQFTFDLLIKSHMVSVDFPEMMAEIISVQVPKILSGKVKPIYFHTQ
Text: U.S. Tox21 Program National Center for Advancing Translational Sciences [NCATS] NIH Chemical Genomics Center [NCGC] U.S. Environmental Protection Agency [EPA] National Institutes of Environmental Health Sciences [NIEHS] National Toxicology Program [NTP] U.S. Food and Drug Administration [FDA] Tox21 Assay Overview: Androgen receptor (AR) is an important member of the nuclear receptor family. Its signaling plays a critical role in AR-dependent prostate cancer and other androgen related diseases. Considerable attention has been given in the past decades to develop methods to study and screen for the environmental chemicals that have the potential to interfere with metabolic homeostasis, reproduction, developmental and behavioral functions. Therefore AR binding assay for screening androgen antagonists can be used to identify potential endocrine disruptors. MDA-kb2 cells (from ATCC, deposited by Wilson et al.) were used to screen for AR inhibitors against Tox21 compound libraries. These cells are human breast carcinoma cells that were stably transfected with a luciferase reporter gene under control of the MMTV promoter that contains response elements for both androgen receptor (AR) and glucocorticoid receptor (GR). The current screening for identification of AR inhibitors against Tox21 libraries used lower concentration (0.5 nM) of R1881 as a stimulator.
Tox21 Assay Protocol Summary: MDA-kb2 cells (cells cultured without CO2) were dispensed at 3,000 cells/well in 4 uL of culture medium into white wall/solid-bottom 1536-well plates (Corning Life Sciences, Corning, NY) using a Multidrop Combi (ThermoFisher Scientific, Waltham, MA) dispenser. After the assay plates were incubated at a 37C and 0% CO2 for 5 hr, 23 nL of compounds dissolved in DMSO, positive controls or DMSO only was transferred to the assay plate by a Pintool station (Kalypsys, San Diego, CA). The transfer of compounds was followed by the addition of 1 uL of 0.5 nM (final concentration) agonist (R1881)/culture medium using a Flying Reagent Dispenser (FRD, Aurora Discovery, San Diego, CA). The plates were incubated at 37C and 0% CO2 for 16 hr. For luciferase reporter gene assay, 4 uL of ONE-Glo reagent (Promega Corporation, Madison, WI) was added to each well using the FRD and after 30 min incubation at room temperature luminescence intensity was measured using ViewLux plate reader (PerkinElmer, Shelton, CT).
% is scaled to controls: 0 for no effect and ±100 for the full control effect; potency is read from the fitted curve at half-maximal effect.

SMILES	activity, negative = inhibition	Potency
COCCC(=O)OC	-8.64%	
CN(C[C@@H](CC[N+]12CCC(C3CCCCC3)(CC1)CC2)c1ccc(Cl)c(Cl)c1)C(=O)c1cc(C(F)(F)F)cc(C(F)(F)F)c1		68.6 µM (active)
CC(CC(C)(C)C)CC(C)(C)CC(C)(C)C (stereo not given)	6.74% [at 42.5 µM]	
O=[N+]([O-])c1ccc(CO)cc1	24.5%	
CSc1nnc(C(C)(C)C)c(=O)[nH]1	-0.406%	
CCN(CC)c1ccc(N=Nc2ccccc2)cc1	19.4%	
CCOC=C(C(=O)OCC)C(=O)OCC	5.25%	
CC(C)(C)c1cc(CCC(=O)OCCSCCOC(=O)CCc2cc(C(C)(C)C)c(O)c(C(C)(C)C)c2)cc(C(C)(C)C)c1O	8.96% [at 42.5 µM]	
O=C(NCc1ncc(C(F)(F)F)cc1Cl)c1c(Cl)cccc1Cl		54.5 µM (active)
CCCCCCCCSCc1cc(C)c(O)c(CSCCCCCCCC)c1	29.4%	
COc1cc2ncnc(Nc3cccc(Cl)c3)c2cc1OC	23.3% [at 19 µM]	
COc1cc(C(C)C)ccc1C	-0.285% [at 19 µM]	
CCCCCCCCCCCCCCCCCCNC(=O)OC1CCN(C(=O)OC[C@H](COC(=O)N(Cc2cccc[n+]2CC)C(=O)c2ccccc2OC)OC)CC1		23.7 µM (active)
CCCCCCCCCCCCCCCCC(C(=O)O)C(O)(CC(=O)O)C(=O)O (stereo not given)	1.19% [at 42.5 µM]	
Cc1c[nH]c(=O)[nH]c1=O	1.79%	
Cc1ccc2sc3cccc(C)c3c2c1		8.63 µM (active)
CCC(O)CO (stereo not given)	1.44%	
CCc1c(C)cc(N)c(CC)c1N	1.49%	
O=c1cc[nH]cc1	16.7%	
CCN(CCC#N)c1ccc(N=Nc2ccc([N+](=O)[O-])cc2)cc1	16.7%	

SMILES	activity, negative = inhibition	Potency
Clc1cccc(Cl)n1	11.6%	
Oc1ccc2c(c1)CCC2	0.198%	
C=CC(=O)OCCOC1C2CCC1C1CC=CC12 (stereo not given)	-0.369% [at 19 µM]	
CC/C(=C(/c1ccc(O)cc1)c1ccc(OCCN(C)C)cc1)c1ccccc1		32 µM (active)
Clc1ccc2c(Cl)ccnc2c1	2.26%	
Nc1ccc2c(S(=O)(=O)O)cccc2c1S(=O)(=O)O	-3.75% [at 42.5 µM]	
C/C(=N\[Si](C)(C)C)O[Si](C)(C)C	1.85%	
CN1CC[C@H](c2c(O)cc(O)c3c(=O)cc(-c4ccccc4Cl)oc23)[C@H](O)C1		0.0944 µM (active)
C[C@H]1O[C@@H](O[C@H]2CC[C@@]3(C)[C@H](CC[C@@H]4[C@@H]3C[C@@H](O)[C@]3(C)[C@@H](C5=CC(=O)OC5)CC[C@]43O)C2)C[C@H](O)[C@@H]1O[C@H]1C[C@H](O)[C@H](O[C@H]2C[C@H](O)[C@H](O[C@@H]3O[C@H](CO)[C@@H](O)[C@H](O)[C@H]3O)[C@@H](C)O2)[C@@H](C)O1	19.6% [at 42.5 µM]	
CN1CCN(C)CC1	-9.99%	
CN[C@H]1CC[C@@H](c2ccc(Cl)c(Cl)c2)c2ccc(S(N)(=O)=O)cc21		30.6 µM (active)
Cc1cc(F)ccc1-c1cc(N2CC[C@@H](O)[C@H]2CO)ncc1N(C)C(=O)C(C)(C)c1cc(C(F)(F)F)cc(C(F)(F)F)c1		38 µM (active)
CCC1(C)C(=O)N(Cl)C(=O)N1Cl (stereo not given)	2.25%	
CCc1cccc(C)c1N(C(=O)CS(=O)(=O)O)C(C)COC (stereo not given)	2.71%	
CCc1cccc(CC)c1	-2.03%	
O=C1OC2(c3ccccc31)c1ccc(O)c(Br)c1Oc1c2ccc(O)c1Br	-15.9%	
CC(C)(C)c1ccc(OC2CCCCC2O)cc1 (stereo not given)		61.1 µM (active)
CCc1cccc(C)c1N(C(=O)C(=O)O)C(C)COC (stereo not given)	9.78%	
O=C(O)C[C@H](O)C[C@H](O)/C=C/c1c(C2CC2)nc2ccccc2c1-c1ccc(F)cc1	31.2% [at 19 µM]	
C=C(C)CCO	0.602%	

Source: PubChem BioAssay (Tox21)
